The panel holds about 83,000 compounds, 20% with a hit somewhere; the sample as a whole holds those more often.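 Plates (96-well) were seeded with cells, treated with compound at one concentration, and incubated for 48 hours before percent growth was determined.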 Active and inactive are the calls of the source. How the source made its calls: active means growth percent below 10; inactive means the rest.
Columns and labels:
Test in all cases: NCI-60 one-dose screen, 48 h (100 = growth as untreated, 0 = no growth, -100 = all killed)
Settings in all cases: 10 µM unless noted
T-47D breast = tested on: T-47D breast
BT-549 breast = tested on: BT-549 breast
MDA-MB-435 melanoma = tested on: MDA-MB-435 melanoma
SW-620 colon = tested on: SW-620 colon
MCF7 breast = tested on: MCF7 breast
HCT-116 colon = tested on: HCT-116 colon
HCC-2998 colon = tested on: HCC-2998 colon
KM12 colon = tested on: KM12 colon

Measured: growth

CNc1cc(C(=O)O)nc(NC)n1
inactive: T-47D breast 102% | BT-549 breast 88.7% | MDA-MB-435 melanoma 95.6% | SW-620 colon 98.1% | MCF7 breast 99.4% | HCT-116 colon 104% | HCC-2998 colon 94.7% | KM12 colon 102%

CCOC(=O)COc1ccc2c(c1)O/C(=C\c1ccc(O)cc1)C2=O
inactive: T-47D breast 99.9% | BT-549 breast 101% | MDA-MB-435 melanoma 102% | SW-620 colon 104% | MCF7 breast 105% | HCT-116 colon 105% | HCC-2998 colon 111% | KM12 colon 110%

Cc1nc(Cl)cc(N(c2cc(Cl)nc(C)n2)c2ncc(C(=O)Nc3c(C)cccc3Cl)s2)n1
inactive: T-47D breast 23.5% | BT-549 breast 93.3% | MDA-MB-435 melanoma 71.8% | SW-620 colon 96.6% | MCF7 breast 53.3% | HCT-116 colon 19.1% | HCC-2998 colon 80.7% | KM12 colon 79.7%

Cc1cc(N2CCCCCC2)nc(N2CCN(CC(=O)Nc3ccc4c(ccn4Cc4ccccc4)c3)CC2)n1
inactive: T-47D breast 20.2% | BT-549 breast 59% | MDA-MB-435 melanoma 67.7% | SW-620 colon 63.2% | MCF7 breast 24.1% | HCC-2998 colon 91.7% | KM12 colon 35%

CC1(C)CC[C@]23CC[C@]4(C)[C@H](CC[C@@H]5[C@@]6(C)C/C(=C/c7ccncc7)C(=O)C(C)(C)[C@@H]6CC[C@]54C)[C@H]2[C@H]1OC3=O
inactive: T-47D breast 62.6% [100 µM] | BT-549 breast 52.4% [100 µM] | MDA-MB-435 melanoma 78.7% [100 µM] | SW-620 colon 80.8% [100 µM] | MCF7 breast 70.1% [100 µM] | HCC-2998 colon 78.2% [100 µM] | KM12 colon 81.3% [100 µM]

CC(C)C1=NOC(=O)C1=Cc1cn(-c2ccccc2)nc1-c1ccc(Br)cc1
inactive: T-47D breast 74.8% | BT-549 breast 119% | MDA-MB-435 melanoma 71.3% | SW-620 colon 57.7% | HCT-116 colon 64.2% | HCC-2998 colon 76.2% | KM12 colon 85.4%

CC(C)C1=NOC(=O)C1=Cc1cn(-c2ccccc2)nc1-c1ccccc1
inactive: T-47D breast 76.2% | BT-549 breast 114% | MDA-MB-435 melanoma 73.2% | SW-620 colon 60.1% | HCT-116 colon 28.9% | HCC-2998 colon 91.8% | KM12 colon 79.5%

CCOC(CNC(=O)c1cccc([N+](=O)[O-])c1)OCC
inactive: T-47D breast 92.1% | BT-549 breast 60.5% | MDA-MB-435 melanoma 103% | SW-620 colon 102% | MCF7 breast 87.2% | KM12 colon 112%

CCn1cc(-c2ccnc(NCCNS(=O)(=O)c3ccc(Br)cc3)c2)c(-c2cccc(OC)c2)n1
inactive: T-47D breast 16.3% | BT-549 breast 99.7% | MDA-MB-435 melanoma 83.7% | SW-620 colon 81.7% | HCT-116 colon 51.6% | HCC-2998 colon 111% | KM12 colon 82.8%

CCCc1cc2cc(-n3nc(C)c4c3CC(C)(C)CC4=O)cc(NC3CCSCC3)c2c(=O)[nH]1
inactive: T-47D breast 54.7% | BT-549 breast 61.5% | SW-620 colon 32.4% | MCF7 breast 36.5% | HCT-116 colon 19.8% | HCC-2998 colon 46.9% | KM12 colon 41.7%

CCOC(=O)c1c[nH]n2c(=S)ncnc12
inactive: T-47D breast 98.7% | BT-549 breast 108% | SW-620 colon 112% | MCF7 breast 96.3% | HCT-116 colon 101% | HCC-2998 colon 112% | KM12 colon 99.9%

COc1cc(/C=C/C(=O)/C=C/c2ccc(-n3ccnc3C)cc2)ccc1O
active: MDA-MB-435 melanoma -3.29% | SW-620 colon 2.17% | MCF7 breast 4.86% | HCC-2998 colon -47.3% | KM12 colon -49.7%
inactive: T-47D breast 54.5% | BT-549 breast 95.5%

COc1c(C(C)=O)c(OCCCCOc2c(C(C)=O)c(OC)c3ccoc3c2OC)c(OC)c2occc12
inactive: T-47D breast 23% | BT-549 breast 98.8% | MDA-MB-435 melanoma 57.9% | SW-620 colon 93.4% | MCF7 breast 64.4% | HCC-2998 colon 76.7% | KM12 colon 50.4%

CCN(CC)CCS(=O)(=O)CCNc1ccnc2cc(Cl)ccc12
active: BT-549 breast -0.495% | MDA-MB-435 melanoma 3.99% | SW-620 colon 7.17% | HCC-2998 colon -13.5% | KM12 colon -24.5%
inactive: T-47D breast 43.4% | MCF7 breast 26.9%

Cc1ccc(S(=O)(=O)n2cc(C(=O)C(=O)N3CCCCC3)c3ccccc32)cc1
inactive: T-47D breast 36.1% | BT-549 breast 74.8% | MDA-MB-435 melanoma 87.1% | SW-620 colon 123% | MCF7 breast 85.8% | HCC-2998 colon 82.3% | KM12 colon 87.6%

COc1ccc(-c2nc3ccccn3c2/C=C/C(=O)c2cc(OC)c(OC)c(OC)c2)cc1OC
active: T-47D breast 2.52% | BT-549 breast -0.101% | MCF7 breast 4.01% | KM12 colon 3.9%
inactive: MDA-MB-435 melanoma 20.3% | SW-620 colon 14.6% | HCC-2998 colon 16.4%

CC(C)(C)c1cc(C(=O)Nc2ccc(C(=O)NCCN)cc2)cc(C(C)(C)C)c1
active: MDA-MB-435 melanoma -49.5% | SW-620 colon 1.34% | MCF7 breast 3.31% | HCC-2998 colon 1.78%
inactive: T-47D breast 27.3% | BT-549 breast 87.6% | KM12 colon 12.9%

CC(C)C1=NOC(=O)C1=Cc1cn(-c2ccccc2)nc1-c1ccc(Cl)cc1
inactive: T-47D breast 74.6% | BT-549 breast 117% | MDA-MB-435 melanoma 76.4% | SW-620 colon 61.4% | HCC-2998 colon 72.5% | KM12 colon 91.7%

CC(C)C1=NOC(=O)C1=Cc1cn(-c2ccccc2)nc1-c1cccc([N+](=O)[O-])c1
inactive: T-47D breast 84.5% | BT-549 breast 109% | MDA-MB-435 melanoma 80% | SW-620 colon 57.8% | HCT-116 colon 34.7% | HCC-2998 colon 87.3% | KM12 colon 87%

CCOC(=O)c1ccc2nc(-c3c(C)nn(-c4ccccc4)c3N3CCOCC3)[nH]c2c1
inactive: T-47D breast 73% | BT-549 breast 93.4% | MDA-MB-435 melanoma 99.4% | SW-620 colon 97.3% | MCF7 breast 88.6% | HCC-2998 colon 95.9% | KM12 colon 96.9%

O=C(COc1cccc(/C=C2\Oc3ccccc3C2=O)c1)c1ccc([N+](=O)[O-])cc1
inactive: T-47D breast 51.6% | BT-549 breast 110% | MDA-MB-435 melanoma 116% | SW-620 colon 113% | MCF7 breast 50.7% | HCC-2998 colon 96.8% | KM12 colon 110%

COc1cc(C)cc2oc3oc(=O)c(-c4nc5ccccc5s4)cc3c(=O)c12
inactive: T-47D breast 91.2% | BT-549 breast 92.7% | MDA-MB-435 melanoma 95.3% | SW-620 colon 83.9% | MCF7 breast 84.7% | HCC-2998 colon 109% | KM12 colon 93.1%

Cc1ccc(S(=O)(=O)NCCCNc2nccc(-c3c(-c4cccc(F)c4)nc4occn34)n2)cc1
inactive: T-47D breast 39.5% | BT-549 breast 92.1% | MDA-MB-435 melanoma 43.4% | SW-620 colon 76.8% | HCT-116 colon 53.6% | HCC-2998 colon 117% | KM12 colon 77.6%

CC1(C)CC[C@]2(C(=O)O)CC[C@]3(C)C(=CC[C@@H]4[C@@]5(C)C/C(=C/c6ccco6)C(=O)C(C)(C)[C@@H]5CC[C@]43C)[C@@H]2C1
active: T-47D breast -0.554% [100 µM] | BT-549 breast -27.2% [100 µM] | SW-620 colon -32.8% [100 µM] | MCF7 breast -8.44% [100 µM] | HCT-116 colon -71.8% [100 µM] | HCC-2998 colon -58.1% [100 µM] | KM12 colon -65.9% [100 µM]

O=C(N/N=C1\c2ccccc2-c2cccc(C(=O)O)c21)c1ccc(O)cc1
inactive: T-47D breast 104% | BT-549 breast 83.7% | MDA-MB-435 melanoma 99.1% | SW-620 colon 84.3% | HCT-116 colon 99.4% | HCC-2998 colon 98.9% | KM12 colon 105%

Clc1ccc(/C=N/Nc2nc3ccccc3s2)c(Cl)c1
inactive: T-47D breast 74.4% | BT-549 breast 115% | MDA-MB-435 melanoma 91.9% | SW-620 colon 79.3% | HCT-116 colon 80.6% | HCC-2998 colon 101% | KM12 colon 94%

CCOc1cc(NC(=O)c2ccccc2)c(OCC)cc1N
inactive: T-47D breast 101% | BT-549 breast 130% | MDA-MB-435 melanoma 107% | SW-620 colon 109% | MCF7 breast 108% | HCC-2998 colon 112% | KM12 colon 105%

N/C(=N\c1nc2ccccc2[nH]1)NC(=O)Cc1cccc2ccccc12
inactive: T-47D breast 71.4% | BT-549 breast 85.3% | MDA-MB-435 melanoma 94.3% | SW-620 colon 85.6% | MCF7 breast 59.4% | HCC-2998 colon 103% | KM12 colon 82%

CC(C)=CCC[C@](C)(O)[C@H]1CC[C@]2(C)[C@@H]1CC[C@@H]1[C@@]3(C)CC[C@H](OC(=O)CCC(=O)O)C(C)(C)[C@@H]3CC[C@]12C
active: MDA-MB-435 melanoma 6.66% [100 µM] | KM12 colon -19% [100 µM]
inactive: T-47D breast 25.7% [100 µM] | BT-549 breast 25.5% [100 µM] | SW-620 colon 12.1% [100 µM] | MCF7 breast 15.8% [100 µM] | HCC-2998 colon 20.5% [100 µM]

O=S(=O)(NCCCNc1nccc(-c2c(-c3cccc(F)c3)nc3occn23)n1)c1cccc2ccccc12
active: T-47D breast 4.4% | HCC-2998 colon 2.75%
inactive: BT-549 breast 45% | MDA-MB-435 melanoma 15.7% | SW-620 colon 24.2% | HCT-116 colon 23.4% | KM12 colon 15.7%
